# Shown are actives, neighbours in structure and some others; about 4.7% of the full set was active somewhere.
# PABP FP inh: PABP poly(A) RNA binding inhibitors, primary screen, biochemical, fluorescence polarization, uHTS; Polyadenylate-binding protein 1 (Homo sapiens), P11940; inhibition, % at 35 µM; 1% of 290,000 active; AID 2014, 2009;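 also: calls also rest on retests at 20 µM and on dose response follow-up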
# Target sequence (P11940 whole entry, looked up): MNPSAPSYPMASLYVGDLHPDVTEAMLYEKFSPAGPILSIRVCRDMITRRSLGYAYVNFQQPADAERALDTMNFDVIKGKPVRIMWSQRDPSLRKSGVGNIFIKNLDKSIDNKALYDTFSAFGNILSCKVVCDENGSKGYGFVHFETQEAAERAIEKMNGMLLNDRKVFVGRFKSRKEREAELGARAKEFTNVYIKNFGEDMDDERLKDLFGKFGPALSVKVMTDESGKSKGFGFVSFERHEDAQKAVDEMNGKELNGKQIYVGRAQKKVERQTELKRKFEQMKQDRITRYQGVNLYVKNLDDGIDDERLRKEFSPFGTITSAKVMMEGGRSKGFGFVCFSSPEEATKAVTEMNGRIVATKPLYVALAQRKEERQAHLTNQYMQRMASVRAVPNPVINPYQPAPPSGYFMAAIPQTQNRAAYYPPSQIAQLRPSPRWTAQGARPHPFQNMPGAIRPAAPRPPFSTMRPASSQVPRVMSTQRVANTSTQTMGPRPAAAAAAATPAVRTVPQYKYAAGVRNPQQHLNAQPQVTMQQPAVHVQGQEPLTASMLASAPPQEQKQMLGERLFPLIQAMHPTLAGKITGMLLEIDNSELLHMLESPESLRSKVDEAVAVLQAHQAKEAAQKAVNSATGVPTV
# Efflux pump mplx: inhibitors of Candida efflux pumps in yeast, primary screen, S. cerevisiae, Nile Red, multiplex; AID 485275, 2010; 0.44% of 330,000 active; S. cerevisiae Candida pump triplex; inhibition, % at 10 µM;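 active = plate passing quality check with inhibition over a set limit, or well fluorescence over plate mean plus 4 SD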;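 also: Nile Red retained in pooled yeast measured as flow cytometry median fluorescence; 0% = buffer negative control and 100% = Enniatin B positive control; higher means more Nile Red kept so more efflux inhibition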
# MLLE-PAM2 inh: inhibitors of PABP1 MLLE–PAM2 peptide binding, primary screen, biochemical, fluorescence polarization, FITC-PAM2, GST-MLLE; 0.36% of 360,000 active; inhibition, % at 20 µM; Polyadenylate-binding protein 1 (Homo sapiens), P11940; in the data active = inhibition above about 35%, passing the limit was not always enough;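 also: plate controls were DMSO wells with GST-MLLE for no effect and wells lacking GST-MLLE protein for full effect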
# eIF4H FP inh: human eIF4H binding inhibitors, primary screen, translation initiation inhibitor project, biochemical, uHTS, fluorescence polarization; Eukaryotic translation initiation factor 4H (Homo sapiens), Q15056; eIF4H fluorescence polarization binding assay; inhibition, % at 35 µM; 0.94% of 290,000 active; AID 2012, 2009;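 also: calls also rest on retests at 20 µM and on dose response follow-up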
# ALR inh: inhibitors of human ALR sulfhydryl oxidase, primary screen, biochemical, H2O2 detection, HRP-luminol luminescence, single point | FAD-linked sulfhydryl oxidase ALR (Homo sapiens), P55789 | purified ALR, DTT oxidation | inhibition, % (test concentration not listed) | 3.8% of 290,000 active;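 active = mean replicate inhibition above about 79%, with every replicate also reaching it, limit read from the data; inconclusive = only one of the two criteria met; inactive = mean below limit and not every replicate reaching it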
# UBC9 SUMO inh: inhibitors of in vitro SUMOylation cascade, primary screen, biochemical, HTRF, uHTS; SUMO-conjugating enzyme UBC9 (Homo sapiens), P63279; HTRF SUMOylation assay, SAE1/SAE2 + UBC9; inhibition, % at 35 µM; 0.36% of 290,000 active; in the data active = inhibition above about 50%, passing the limit was not always enough; inconclusive = no clear call, values can overlap the other calls
# Active calls of the source: *; ? = inconclusive; nt = no result shown. Unless noted, no rule for the calls is given here.
SMILES,PABP FP inh,Efflux pump mplx,MLLE-PAM2 inh,eIF4H FP inh,ALR inh,UBC9 SUMO inh
CC1CCCN(Cc2cccc(Oc3ccccc3)c2)C1 (configuration not stated),-3.6,-0.1,-3.7,-2.5,-11.3,2.9
O=S(=O)(N/N=C\c1ccc2c(c1)OCO2)c1ccc(F)cc1,-14.0,0.1,-34.5,-5.2,86.4*,-6.8
COc1ccc(-c2nc(CS(=O)CC(=O)NC3CCCCC3C)c(C)o2)cc1OC (configuration not stated),0.5,-0.1,-6.1,-26.3,98.8*,14.5
COc1ccc(C(=O)NC2CCCCCC2)cc1OC1CCN(C(C)=O)CC1,-3.2,0.2,19.5,-6.9,93.3*,1.9
COc1ccc(N2CCN(C(CNC(=O)c3ccco3)c3cccnc3)CC2)cc1 (configuration not stated),5.0,0.0,1.7,-11.7,89.0*,17.6
C=CC[n+]1c(-c2ccc(C)cc2)csc1Nc1ccc(NC(C)=O)cc1,-10.4,nt,-11.6,-8.9,nt,-4.5
O=c1[nH]n(-c2ccc(Cl)cc2)c2ncccc12,13.1,0.0,-3.4,-4.1,98.9*,-8.9
Cc1ccc(NC2CCCN(C(=O)CCC(=O)c3ccccc3)C2)cc1C (configuration not stated),9.7,nt,-14.5,1.7,nt,-13.2
Cc1ccsc1C(=O)Nc1cc(Cl)ccc1-n1cncn1,nt,nt,-4.9,nt,nt,nt
O=C1NC2=C(C(=O)CCC2)C(c2ccccc2[N+](=O)[O-])N1 (configuration not stated),98.0*,0.1,41.4*,107.3*,nt,-7.7
O=[N+]([O-])c1ccc(-c2nc3ccc([N+](=O)[O-])cc3[nH]2)cc1,1.0,-0.1,10.5,11.6,2.4,22.4
Fc1ccccc1NC(=S)Nc1cccc2cnccc12,2.1,-0.2,37.0*,57.8*,22.3,98.0*
CCNC(=O)C1CCCN(C(=O)c2ccc(C#N)cc2)CC1 (configuration not stated),nt,nt,-0.5,nt,nt,nt
COc1cccc(-c2nnc(-c3ccccc3NC(=O)c3ccc(C(C)(C)C)cc3)o2)c1,-4.9,-0.1,-3.4,-10.9,0.9,8.0
O=P(c1ccccc1)(c1ccccc1)c1ccccc1C(Br)Br,nt,nt,2.5,nt,nt,nt
CCc1cc(CNC(=O)c2ccc(OC3CCN(C(C)=O)CC3)c(OC)c2)on1,3.8,-0.1,-9.5,6.3,-3.6,14.5
Cc1cc([N+](=O)[O-])ccc1NC(=O)c1csc(C)c1C,8.2,0.0,0.3,3.5,-22.0,-9.0
Cc1nc2ccc(S(=O)(=O)NCC(=O)NC(C)c3ccccc3)cc2s1 (configuration not stated),-1.3,0.1,-10.0,0.1,-8.7,5.7
CCOc1cc(C(N)=O)cc(Br)c1OC,67.8,-0.1,13.9,8.5*,1.0,2.5
Cc1ccccc1CSCCNC(=O)CSCc1ccc([N+](=O)[O-])cc1,-12.3,0.3,15.9,-13.0,98.6*,-3.0
CC1CCCN(S(=O)(=O)c2ccc(C(=O)Nc3nnc(C4=COCCO4)o3)cc2)C1 (configuration not stated),19.6,0.1,4.7,9.3,98.2*,10.1
Cc1ccc(S(=O)(=O)c2ccc(Cl)cc2)cc1S(N)(=O)=O,6.4,-0.3,0.5,-1.4,nt,-2.8
COc1ccc(C)cc1NC(=O)c1cc2c(s1)CCC2,1.9,0.0,7.6,0.7,94.2*,-6.1
CC1CCCN(CCCNC(=O)c2ccc3c(c2)N(Cc2ccccc2F)C(=O)c2ccccc2S3(=O)=O)C1 (configuration not stated),-5.7,-0.1,-19.9,13.6,-16.4,7.3
COC1CCCCC1Nc1cccc(SC)c1 (configuration not stated),18.5,-0.2,17.7,-10.0,98.9*,-3.0
SMILES,PABP FP inh,Efflux pump mplx,MLLE-PAM2 inh,eIF4H FP inh,ALR inh,UBC9 SUMO inh
S=c1[nH]nc(-c2ccccc2Cl)n1/N=C/C=C/c1ccco1,49.1*,-0.1,-11.6,92.1*,nt,51.3
O=C(NC(=S)NNC(=O)c1cccs1)c1ccc(Br)o1,8.7,0.1,14.9,3.3,98.7*,15.0
Cn1c(COc2ccc(F)cc2)nnc1SCC(=O)NC1CC1,4.3,0.2,-9.1,5.7,-0.6,14.6
Nc1nnnn1/N=C/c1ccc(O)cc1,7.1,-0.1,6.1,10.0,95.7*,10.3
CCOC(=O)c1c(NC(=O)C2CCCCC2C(=O)O)sc2c1CCCCC2 (configuration not stated),20.6,0.2,5.0,5.3,24.7,19.8
COc1ccccc1NC(=O)c1sc2ncn(CC(=O)Nc3ccccc3)c(=O)c2c1C,-1.0,0.0,-34.0,13.3,nt,51.2*
COc1ccc(-c2nc(CS(=O)CC(=O)NCc3ccc(C)cc3)c(C)o2)cc1OC (configuration not stated),7.6,0.0,6.7,-3.5,98.8*,6.2

# Assay outcomes deposited in PubChem BioAssay by several laboratories.
